Drawing on PubChem BioAssay (NCATS), this text covers Potency for 20 molecules.

Inconclusive results are not listed. The source made the active and inactive calls. The call rests on the fitted dose curve; in most records, active means well fitted curve in the direction sought with a large enough effect; inconclusive means small, poorly fitted or top-dose-only effect, or another doubt; inactive means no such curve, though single readings can be large; an effect the other way counts as inactive or inconclusive.

Assay [1] is described as follows: Quantitative High-Throughput drug screen in 47 multiple myeloma cell lines against the NCATS MIPE library collection: KMM1_JCRB cell viability assay (AID 1918960). Further: nearly all actives have a fitted effect of over 30% in size. Summed up:
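Viability screen: myeloma cells (500/well) incubated 48 h at 37 °C, humidified 5% CO2, with pinned library compounds; CellTiter-Glo added, luminescence read; DMSO wells set 100%, medium-only wells 0%.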

Assay [2] in a line: Quantitative High-Throughput drug screen in 47 multiple myeloma cell lines against the NCATS MIPE library collection: KHM11_PLB cell viability assay (AID 1918962). Further: nearly all actives have a fitted effect of over 35% in size. Summed up:
(§1)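 Myeloma cells (500 per well) were exposed to MIPE 4.0 compounds by pin transfer and incubated 48 hours at 37C, 5% CO2. Viability was read as ATP by CellTiter-Glo luminescence, normalised to DMSO (100%) and media-only (0%) wells.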

Assay [3] can be described thus: Quantitative High-Throughput drug screen in 47 multiple myeloma cell lines against the NCATS MIPE library collection: JJN3_DSMZ cell viability assay (AID 1918966; further: nearly all actives have a fitted effect of over 50% in size). Summed up:
(§2)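 Luminescent ATP measurement with CellTiter-Glo gives viability, scaled between DMSO-only wells (100%) and media-only wells (0%). Cells, 500 per well, faced library compounds for 48 hours at 37C.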

The nature of assay [4]: Quantitative High-Throughput drug screen in 47 multiple myeloma cell lines against the NCATS MIPE library collection: H1112_PLB cell viability assay (AID 1918967; further: nearly all actives have a fitted effect of over 30% in size). In short, it runs like this: as §2
Assay [5] in a line: Quantitative High-Throughput drug screen in 47 multiple myeloma cell lines against the NCATS MIPE library collection: Karpas25_ECACC cell viability assay (AID 1918968; further: nearly all actives have a fitted effect of over 35% in size). In short, it runs like this: as §2
The nature of assay [6]: Quantitative High-Throughput drug screen in 47 multiple myeloma cell lines against the NCATS MIPE library collection: JIM3_ECACC cell viability assay (AID 1918963; further: nearly all actives have a fitted effect of over 35% in size). Summed up:
as §1

Assay [7] in a line: Quantitative High-Throughput drug screen in 47 multiple myeloma cell lines against the NCATS MIPE library collection: KMS27_JCRB cell viability assay (AID 1918970). Further: nearly all actives have a fitted effect of over 30% in size. Summed up:
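CellTiter-Glo luminescence after 48 h drug exposure at 37 °C; 500 cells/well, 1536-well format, pin-tool compound addition; DMSO = 100%, media-only = 0% viability.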

The nature of assay [8]: Quantitative High-Throughput drug screen in 47 multiple myeloma cell lines against the NCATS MIPE library collection: INA6_PLB cell viability assay (AID 1918965; further: nearly all actives have a fitted effect of over 55% in size). Summed up:
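CellTiter-Glo ATP luminescence gave viability after 48 h compound treatment at 37C of 500 multiple myeloma cells per well. Normalisation used DMSO-only wells as 100% and media-only wells as 0% viability; primary qHTS of approved and investigational drugs.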

Assay [9] in a line: Quantitative High-Throughput drug screen in 47 multiple myeloma cell lines against the NCATS MIPE library collection: JIM1_ECACC cell viability assay (AID 1918964). Summed up: as §2
Potency means the concentration at half of the fitted maximal effect.

For the molecule `O=S(=O)(F)Cc1ccccc1`, the Potency entry in assay [1], in [3] and in assay [4] was “inactive” throughout. In addition, the Potency in assay [2] was 9.35 µM (active); in assay [5] it was 2.64 µM (active).
Turning to `C[C@H]([C@H](O)CCC(C)(C)O)[C@H]1CC[C@@]2(O)C3=CC(=O)[C@@H]4C[C@@H](O)[C@@H](O)C[C@]4(C)[C@@H]3CC[C@]12C`, the Potency entry in assay [1], in [2], in [6], in assay [4], in assay [5] and in assay [7] was “inactive” in each case.
Consider `CCC(=O)OC1CCC2C3CCC4=CC(=O)CC[C@@]4(C)C3CC[C@]12C` (stereo partly specified), for which the Potency entry in [1], in [2] and in assay [6] was “inactive” throughout. Also, the Potency in [8] was 20.9 µM (active).
Regarding `CC(O)=C(C#N)C(=O)Nc1cc(Br)ccc1Br`, the Potency entry in assay [1] and in assay [6] was “inactive” throughout. Moreover, the Potency in [4] was 0.935 µM (active).
With `CC(C)(C)c1cc(C=C(C#N)C#N)cc(Br)c1O`, the Potency in [1] is 18.7 µM (active); in assay [2], 14.8 µM (active); in assay [6], 16.6 µM (active); in [3], 23.5 µM (active); in assay [4] it was 16.6 µM (active); in [5], 3.72 µM (active).
Take `C[C@@H]1CC[C@H]2[C@@H](C)C(=O)O[C@@H]3O[C@@]4(C)CC[C@H]1[C@]32OO4`: the Potency entry in [1] and in assay [7] was “inactive” throughout. For the same molecule, the Potency is 1.48 µM (active) in assay [6], 0.0132 µM (active) in assay [3] and 0.469 µM (active) in assay [5].
For `CC(=Cc1csc(C)n1)[C@@H]1C[C@H]2O[C@]2(C)CCC[C@H](C)[C@@H](O)[C@@H](C)C(=O)C(C)(C)[C@@H](O)CC(=O)O1`, in assay [1], the Potency was 0.001 µM (active). Further, the Potency result in assay [2], in assay [6], in assay [3], in [4] and in assay [5] was “inactive” throughout.
`O=c1cccc2n1CC1CNC[C@H]2C1`: the Potency was 11.8 µM (active) in assay [1], 14.8 µM (active) in assay [8] and 23.5 µM (active) in assay [5]. Besides, the Potency entry in [2], in [6] and in [3] was “inactive” in each case.
With `CC(=O)O[C@@]12CO[C@H]1C[C@H](O)[C@@]1(C)C(=O)[C@H](O)C3=C(C)[C@@H](O)C[C@@](O)([C@@H](OC(=O)c4ccccc4)[C@@H]21)C3(C)C`, the values for the Potency in [1] and in assay [6] were 1.18 µM (active) and 1.05 µM (active), respectively.
Turning to `CCCN1CCO[C@@H]2c3cc(O)ccc3OC[C@@H]21`, the Potency result in assay [1], in [6], in [4], in assay [5] and in assay [7] was “inactive” throughout.
For the molecule `COC1=CC(C)=C[C@@H](C)[C@@H](O)[C@@H](C)CC(C)=CC=C[C@H](OC)[C@H]([C@@H](C)[C@@H](O)[C@H](C)[C@@]2(O)C[C@@H](O)[C@H](C)[C@@H](C(C)C)O2)OC1=O`, the Potency in assay [1] was 0.0093 µM (active); in assay [2] it was 0.001 µM (active); in assay [6] it was 0.0053 µM (active); in [9], 0.001 µM (active); in assay [4] it was 1.66 µM (active); in assay [5] it was 0.0083 µM (active).
As to `Cc1[nH]nc2ccc(-c3cncc(OC[C@@H](N)Cc4c[nH]c5ccccc45)c3)cc12`, the Potency result in assay [1] and in [7] was “inactive” throughout. Also, the Potency in assay [2] was 0.132 µM (active); in assay [6], 1.48 µM (active); in [8] it was 0.372 µM (active); in [3], 0.264 µM (active); in assay [4], 0.935 µM (active); in assay [5] it was 2.35 µM (active).
For the molecule `c1ccc(CCCN2CCN(CCOC(c3ccccc3)c3ccccc3)CC2)cc1`, the Potency entry in assay [1] and in [7] was “inactive” in each case. Further, the Potency in assay [2] was 16.6 µM (active); in [6], 20.9 µM (active); in [3], 20.9 µM (active); in assay [4] it was 26.4 µM (active); in assay [5], 10.5 µM (active).
As to `Cc1nc(-c2ccc(-c3ccc(C(=O)N4CCc5cc6c(cc54)C4(CCN(C)CC4)CO6)cc3)c(C)c2)no1`, the Potency result in assay [1], in [6], in [4] and in assay [7] was “inactive” each time.
As to `CN1[C@H]2CC(O)C[C@H]1[C@H]1O[C@H]12` (stereo partly specified), the Potency result in [1] and in assay [7] was “inactive” each time. Also, the Potency in assay [2] was 14.8 µM (active); in assay [6], 9.35 µM (active); in assay [8], 8.33 µM (active); in assay [3] it was 18.7 µM (active); in assay [4], 16.6 µM (active); in assay [5] it was 5.9 µM (active).
On to `Cc1c(C(=O)c2cccc3ccccc23)c2cccc3c2n1[C@H](CN1CCOCC1)CO3`, for which the Potency in [1] is 5.26 µM (active); in [2], 16.6 µM (active); in assay [6], 23.5 µM (active); in assay [3], 16.6 µM (active); in assay [4] it was 23.5 µM (active); in [5] it was 14.8 µM (active).
Take `CC(C)(C)[C@]1(O)C[C@@H]2OC(=O)C[C@@]23C(=O)O[C@@H]2OC(=O)[C@H](O)C213` (stereo partly specified): the Potency result in assay [1], in [6], in assay [5] and in [7] was “inactive” each time. Besides, in assay [9], the Potency is 0.0332 µM (active).
Turning to `C#CC1(O)CCC2C3CCC4=CC(=O)CCC4(C)C3CCC21C` (stereo unspecified), the Potency result in [1], in [2], in assay [8], in [4], in assay [5] and in [7] was “inactive” each time.
Consider `COC(=O)[C@@H](N)CCCN=C(N)N[N+](=O)[O-]`, for which the Potency result in [1], in [6], in assay [9] and in assay [7] was “inactive” throughout.
For the molecule `CC1(N2CCC(n3c([C@@H]4CCCNC4)nc4ccccc43)CC2)CCCCCCC1`, the Potency is 16.6 µM (active) in [1], 6.62 µM (active) in assay [2], 18.7 µM (active) in assay [5] and 14.8 µM (active) in assay [7].
